Test results taken from article PMC4336329 (PLoS ONE, 2015).
Among all 310,000 compounds or so, about 14,000 (4.5%) showed an effect of 50% or more. Effects have a minus sign here. This is one part of a sample in which strong results are shown more often than they occur.

target: human ether-à-go-go-related gene (hERG) potassium channel (human, UniProt Q12809); test: primary screen, population patch clamp on CHO cells stably expressing hERG; higher = less effect of the substance
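Note: peak tail current of the secondary pulse compared with the same well before compound.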

Sequence of human ether-à-go-go-related gene (hERG) potassium channel (Q12809 whole entry, looked up): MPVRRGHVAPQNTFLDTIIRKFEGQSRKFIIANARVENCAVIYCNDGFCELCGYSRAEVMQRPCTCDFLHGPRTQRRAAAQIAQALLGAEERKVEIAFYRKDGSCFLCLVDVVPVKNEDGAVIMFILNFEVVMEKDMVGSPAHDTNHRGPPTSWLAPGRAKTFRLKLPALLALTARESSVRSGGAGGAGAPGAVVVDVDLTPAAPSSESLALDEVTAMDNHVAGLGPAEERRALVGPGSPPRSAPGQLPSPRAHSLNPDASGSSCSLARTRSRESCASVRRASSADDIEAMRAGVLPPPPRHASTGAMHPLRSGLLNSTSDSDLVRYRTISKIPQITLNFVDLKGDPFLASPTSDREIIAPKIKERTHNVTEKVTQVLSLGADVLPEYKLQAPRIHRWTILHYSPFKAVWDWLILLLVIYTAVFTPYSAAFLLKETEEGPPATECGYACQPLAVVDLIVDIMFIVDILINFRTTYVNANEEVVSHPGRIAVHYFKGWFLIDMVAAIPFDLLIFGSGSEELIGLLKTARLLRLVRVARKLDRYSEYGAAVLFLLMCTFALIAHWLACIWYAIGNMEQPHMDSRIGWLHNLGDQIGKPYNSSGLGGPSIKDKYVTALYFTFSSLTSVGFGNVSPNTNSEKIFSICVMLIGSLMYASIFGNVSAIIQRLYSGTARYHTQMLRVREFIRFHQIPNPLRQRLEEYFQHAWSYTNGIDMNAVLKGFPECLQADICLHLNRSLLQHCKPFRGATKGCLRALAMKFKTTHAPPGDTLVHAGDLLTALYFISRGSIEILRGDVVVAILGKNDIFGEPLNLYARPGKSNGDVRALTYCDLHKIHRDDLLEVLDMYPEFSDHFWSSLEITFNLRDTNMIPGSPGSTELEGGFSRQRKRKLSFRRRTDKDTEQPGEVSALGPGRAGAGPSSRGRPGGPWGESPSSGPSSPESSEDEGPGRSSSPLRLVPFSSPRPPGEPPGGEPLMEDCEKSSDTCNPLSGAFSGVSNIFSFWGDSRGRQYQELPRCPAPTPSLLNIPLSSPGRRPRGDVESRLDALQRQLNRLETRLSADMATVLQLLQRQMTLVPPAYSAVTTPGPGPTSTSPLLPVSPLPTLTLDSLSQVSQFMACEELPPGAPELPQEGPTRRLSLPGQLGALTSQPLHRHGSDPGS

SMILES | hERG current change (%, negative = inhibition) at 10uM [%]
O=C(O)CN1CCN(Cc2ccccc2F)C1=O | 24.7
CCN(CC)S(=O)(=O)c1cc(OC)c(C)cc1C | -5.58
COc1ccccc1NS(=O)(=O)c1ccc(O)c(C(=O)OCC(=O)c2ccc(Cl)cc2Cl)c1 | 23.4
Cc1ccccc1NC(=O)CN1CCC(NC(=O)Nc2ccccc2)CC1 | -35.9
COc1ccc(CC2(CO)CCN(C/C=C/c3ccccc3OC)CC2)cc1 | -72.8
O=C(CSc1nnnn1-c1ccccc1)N1CCN(C(=O)c2ccco2)CC1 | -49.4
O=C(CN1CCN(Cc2ccc3c(c2)OCO3)CC1)NCC(F)(F)F | 5.34
CC(=O)N(CCCN1CCOCC1)Cc1ccncc1.Cl | 16.4
COc1ccc(-c2cc(C3CCN(C(=O)OC(C)(C)C)CC3)[nH]n2)cc1 | -26.4
Br.CN(CC(O)C[NH+]1CCOCC1)S(=O)(=O)[O-] (centres unmarked) | 17
Cc1cc(=O)n2nc(N3CCC(C(=O)NCCc4ccccc4)CC3)sc2n1 | -10.1
O=C(N/N=C/c1ccc[nH]1)c1ccc(O)cc1 | 19.6
CC(=O)N1CCCc2ccccc21 | 15.5
Cc1ccc2c(c1)C1CN(C)CCC1N2S(=O)(=O)c1cc(C(F)(F)F)ccc1Cl (centres unmarked) | -27.6
C[n+]1ccn(CC(=O)c2ccc(Cl)cc2)c1.[Br-] | -3.61
Cl.O=C(CN1CCC(n2nnc3cc(F)ccc32)CC1)NCc1ccco1 | -35.6
Cc1nc2ccccn2c1C(=O)Nc1ccc(Cl)cc1 | 1.65
Cc1cc(C)c[n+](CC(=O)c2ccccc2)c1.[Br-] | 22.8
COC(=O)COc1ccc(C(c2c(C)[nH][nH]c2=O)c2c(C)[nH][nH]c2=O)cc1 | 15.1
CC(C)c1ccc(S(=O)(=O)c2cn(Cc3ccc(F)cc3)c3cc4c(cc3c2=O)OCO4)cc1 | -1
CCOC(=O)CN(C)Cc1cn[nH]c1-c1ccc2cc(OC)ccc2c1 | -5.34
O=C(O)c1ccccc1NCCO | 33.8
Cc1ccc(-c2cn(C[C@H]3CC[C@@H]([C@@H]4CC[C@H](Cn5cc(-c6ccc(C)cc6)nn5)O4)O3)nn2)cc1 | -7.99
COc1ccc(Nc2nc(NC(C)(C)C)nc(N3CCOCC3)n2)c(OC)c1 | -25.3
Cl.N=C(N)SCc1ccc(O)c([N+](=O)[O-])c1 | -0.169

SMILES | hERG current change (%, negative = inhibition) at 10uM [%]
CCOC(=O)c1sc(NC(=O)CSc2nccc(C)n2)c(C#N)c1C | -4.68
O=[N+]([O-])c1ccccc1NCc1ccc(Cl)cc1 | -19.5
Brc1ccc(CN2CCN(c3ccccc3)CC2)o1 | 13.8
CCNC(=O)/C(=C\C=C\c1ccccc1)NC(=O)c1ccc(Br)o1 | -18.2
NC(=O)CSc1cn(Cc2ccc(F)cc2)c2ccccc12 | 2.24
CCN1CCN(c2ccc(S(=O)(=O)N3CCCCC3)cc2NC(=O)/C=C/c2ccc([N+](=O)[O-])cc2)CC1 | -70.8
O=C(Nc1ccccc1)C1CCN(C(=O)c2ccc(Br)cc2)CC1 | -59.3
COc1ccc(C(=O)CSc2nnc(CN3CCCCC3)n2-c2ccc(F)cc2)cc1 | -57.7
O=C(NCCCc1ccccc1)c1cccc([N+](=O)[O-])c1 | -23
CC1CCN(CC(=O)Nc2ccc(S(=O)(=O)N3C(C)CCCC3C)cc2)CC1 (centres unmarked) | 3.93
COc1ccc(NS(=O)(=O)c2cccc(C(=O)N3CCC3)c2)cc1 | 10.5
Cc1ccc(C(=O)Nc2ccccc2N2CCN(C(=O)C(C)C)CC2)cc1 | -19.1
CCCN1CCN(CCCNC(=O)Cn2nc(-c3ccc(Cl)cc3)ccc2=O)CC1 | -50.8
COc1ccc(C[C@@H]2CN3C(=NC[C@@H]3C)N2C[C@H](C)NC(=O)c2ccc(C)c(Br)c2)cc1 | -74.8
CCCn1c(NCc2ccccc2NS(=O)(=O)c2ccc(C)cc2)nc2ccccc21 | 6.84
FC(F)(F)c1ccc(CN2CCN(Cc3ccco3)CC2)cc1.O=C(O)C(=O)O | 0.168
CCCN1C(=O)C(NS(=O)(=O)c2ccc(N)cc2)(C(F)(F)F)C(C(=O)OC)=C1C (centres unmarked) | 10.1
O=C(Cc1ccc(Br)cc1)N1CCN(c2ccc(F)cc2)CC1 | -49.9
CCOc1ccc(C(=O)N2CCC3(CC2)NCCc2[nH]cnc23)cc1OCC | 22.6
Nc1cncc(C(=O)O)c1 [26671297] | 4.06
Clc1ccc(Cl)c(OCCN2CCCC2)c1 | -38.8
COc1ccc(OCC(=O)Nc2ccc(C(=O)Nc3ccccc3C(=O)O)cc2)cc1 | 23.2
CCOc1ccc(NC(=O)CCC(=O)Nc2cc(OC)c(NC(=O)c3ccco3)cc2OC)cc1 | 10.4
Cc1ccc(NC(=S)NCC2CCN(C(C)c3ccccc3)C2)cc1C (centres unmarked) | -44.6
O=C(CN1CCN(C(=O)c2ccco2)CC1)Nc1cccc([N+](=O)[O-])c1 | -49.1

SMILES | hERG current change (%, negative = inhibition) at 10uM [%]
Cn1c(=O)cc(OCC(=O)N2CCN(C3CCCCC3)CC2)c2ccccc21 | -18.6
COc1ccc(/C=N/Nc2cc(C)nc3ccccc23)cc1 | -63.3
Cc1cccc(N(Cc2cc3cc(C)ccc3[nH]c2=O)C(=O)c2cccs2)c1 | 5.95
C/C(=N/NC(=O)CCC(=O)Nc1ccc(Br)cc1)c1ccc(Br)cc1 | 12.7
COc1cccc(NC(=O)C(NCC(C)(C)CN(C)C)c2ccccc2)c1.O=C(O)C(=O)O (centres unmarked) | -48.4
COc1ccc(-c2ocnc2C(=O)Nc2ccc3c(c2)CCC3)cc1 | 8.64
CN(Cc1ccccn1)C(=O)C1CCC(=O)N(Cc2cccc(F)c2)C1 (centres unmarked) | 6.47
Cc1nnsc1C(=O)NNS(=O)(=O)c1ccccc1 | 8.81
COc1ccc(Oc2cccc(Cl)c2CNC(=O)c2ccccc2C(=O)O)cc1 | 4.98
CN(C)S(=O)(=O)N1CCN(C(=O)N2CCCCC2)CC1 | 3.64
Cc1occc1C(=O)Nc1ccc(Br)cc1F | 2.03
CCN1CCN(c2nc3c(C)cccn3c(=O)c2/C=C(\C#N)S(=O)(=O)c2ccc(Cl)cc2)CC1 | -44.9
COc1ccc(C(=O)C2CCCN(C/C=C/c3ccccc3OC)C2)c(OC)c1 (centres unmarked) | -77.5
Cc1ccc2c(c1)N(C(=O)CCC(=O)N1CCN(c3ccccc3)CC1)CCO2 | -43.8
O=S1(=O)N=C(N/N=C/c2ccco2)c2ccccc21 | 13.1
COc1ccc(NS(=O)(=O)c2cc(NC(=O)CC(=O)c3ccc([N+](=O)[O-])cc3)ccc2C)cc1 | 5.94
CCOC(=O)N1CCN(C(=O)COc2cccc3c2CCN(Cc2ccccc2F)C3=O)CC1 | -31.4
CN1CCc2c(sc(NC(=O)C3CCCN3S(=O)(=O)c3ccc(Cl)s3)c2C(N)=O)C1.Cl (centres unmarked) | -63.6
Cc1ccc(-n2c3c(cc(C(=O)NCc4ccco4)c2=O)C(=O)CC(C)(C)C3)cc1 | -6.38
Cc1ccc(C(=O)Nc2cccc(C(F)(F)F)c2)cc1NC(=O)c1csc(-c2ccncc2)n1 | -62.5
Oc1ccccc1N=N/C(=N/Nc1ccccc1O)c1ccccc1 | 8.83
CC[C@@H](C)[C@H](NC(=O)OC(C)(C)C)c1nnc(S(=O)(=O)Cc2cc(C)ccc2C)o1 | 4.09
COc1cc(OC)cc(C(=O)N2CCN(C(=O)COc3ccc4ccccc4c3)CC2)c1 | -64.8
COc1ccc(C(=O)CSc2nnc(CN3CCCCC3)n2-c2ccc(F)cc2)cc1OC | 6.33
O=C(CCNS(=O)(=O)c1ccccc1C(F)(F)F)NCC(c1ccco1)N1CCCCC1 (centres unmarked) | 0.519

SMILES | hERG current change (%, negative = inhibition) at 10uM [%]
CCN1CCN(c2ccc(S(=O)(=O)N3CCCCC3)cc2NC(=O)COc2ccc(Cl)c(C)c2)CC1 | -34.5
COc1ccc(NC(=O)C2CCCN2S(=O)(=O)c2cccs2)c([N+](=O)[O-])c1 (centres unmarked) | -68.3
O=C(NCCCN1CCOCC1)C(=O)NCC1OCCN1S(=O)(=O)c1ccc(F)cc1 (centres unmarked) | -10.2
COc1cccc(CNC(=O)CCC2CCCN(c3cc(C)nc(N)n3)C2)c1 (centres unmarked) | -63.5
O=C(Cc1ccccc1F)Nc1ccc(SC(F)F)cc1 | 14
COc1ccc2cc(CN(C(=O)Nc3ccccc3OC)C3CCCC3)c(=O)[nH]c2c1 | -46.9
Cc1c(C(=O)Nc2ccc(S(=O)(=O)Nc3ncccn3)cc2)oc2ccc(Cl)cc12 | -17.4
CC1CCN(C(=O)COC(=O)c2ccccc2NC(=O)c2ccco2)CC1 | -60.9
CCN(CC(=O)Nc1ccc2c(c1)OCCO2)Cc1nc2cc(Cl)ccc2c(=O)[nH]1 | -29
CC(Oc1ccc(Br)cc1)C(=O)N1CCC(C(N)=O)CC1 (centres unmarked) | -78.1
CCCNc1nc(C)nc2c1cnn2CCc1ccccc1 | -12.8
COc1cc(C2N(c3ccccc3)CCN2c2ccccc2)ccc1OC(C)=O | -1.36
Cc1ccc(C(c2nnnn2CC2CCCO2)N2CCN(C)CC2)cc1.Cl (centres unmarked) | -7.48
Cc1ccc(C(=O)c2cc3c(cc2[N+](=O)[O-])OCCO3)cc1 | -9.5
CCOC(=O)N1CCN(C(=O)/C(=C/c2ccc(Br)cc2)NC(=O)c2ccc(OC)cc2)CC1 | -78.2
C=CCn1c(Sc2nnc(C)s2)nc2c1c(=O)[nH]c(=O)n2C | 11.2
Cc1ccc(S(=O)(=O)N(C)c2ccc(OCC(=O)NCc3ccco3)cc2)cc1 | -44.8
CCOc1ccccc1N=Cc1c(O)c2ccccc2oc1=O | 15.4
CCCn1c(=S)[nH]c2cc(C(=O)NCC3CCCO3)ccc2c1=O (centres unmarked) | 3.73
O=C(c1ccccc1S(=O)(=O)NCc1ccccc1)N1CCCC1 | -4.43
Cl.NS(=O)(=O)c1ccc(CCNCc2ccccc2OCc2ccc(F)cc2)cc1 | -74.5
CCOc1ccc(NC(=O)NCCCN2CCCC2)cc1 | -1.89
COc1ccc(CNC(=O)COC(=O)CC(NC(N)=O)c2ccc(Cl)cc2)cc1OC (centres unmarked) | 1.27
